The source of these data is publication PMC3795721, “Screening for Protein-DNA Interactions by Automatable DNA-Protein Interaction ELISA”.

The experiment deals with AT4G31550 (Arabidopsis thaliana, UniProt Q9SV15 228-325). In words: DPI-ELISA; DPI-ELISA, streptavidin 384-well plate, 1-2 pmol biotinylated dsDNA per well, crude native E. coli extract, anti-His detection; buffer as in Brand et al. [46],; high values mean tight binding. The note with it: tags: C-terminal His (pET-DEST42); label: 5' biotin on forward strand; dsDNA, one strand shown.
Chain of AT4G31550 (Q9SV15 228-325): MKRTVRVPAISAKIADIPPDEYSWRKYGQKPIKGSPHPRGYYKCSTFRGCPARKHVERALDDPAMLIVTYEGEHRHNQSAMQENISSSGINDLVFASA
Sequence AAAAAAAAATGCTAGCGCGTACGTAAAAAA returned a binding signal of 0.69 ± 0.17 absorbance. Sequence AAAAAATGGTCGTCGTACTCGTGGTCAAAA displayed a binding signal of 2.96 ± 0.424 absorbance.

Take AAAAAATATGGCACTCGCCGCACATCAAAA: the binding signal came out at 0.755 ± 0.191 absorbance. Next, AAAAAAGGCGGTCGTAGTTGTGGGAGAAAA: 1.14 ± 0.0849 absorbance. Turning to AAAAAACCCCAGATTTCCAGCAGTTCAAAA, the binding signal was determined as 0.945 ± 0.629 absorbance. Next, AAAAAAAAGTGCCAACGTTCAAGAAAAA: 0.38 ± 0.099 absorbance; AAAAAATTCCGCGTGTATGTGTACGTAAAA: 0.72 ± 0.212 absorbance; AAAAAAAGGTTTGGGCTTCACGTTATAAAA: 0.725 ± 0.12 absorbance.

Take AAAAAACTACAACCTGCGCGGTGGTCAAAA: the binding signal came to 0.775 ± 0.0636 absorbance. AAAAAAGAAATACCAGAAACTATCATAAAA registered a binding signal of 0.705 ± 0.219 absorbance.

On to AAAAAACTCTTAAGGAAAGTTCCGACAAAA, for which the binding signal turned out to be 0.645 ± 0.12 absorbance. Consider AAAAAACCGAGTGTTGCCAGTTGCAGAAAA, for which the binding signal is 0.655 ± 0.0919 absorbance.

For the sequence AAAAAAACGATACGGTATCTAGAAAA, the binding signal was 0.525 ± 0.0495 absorbance. AAAAAAGAGAATTGTCAGTGCCCAACAAAA showed a binding signal of 0.705 ± 0.106 absorbance.

Sequence AAAAAATTCACTTTTACCTTTGTGTTAAAA came in with a binding signal of 0.555 ± 0.0919 absorbance.

Consider AAAAAACCGCTTACATTGCGTTGTCGAAAA, for which the binding signal turned out to be 0.605 ± 0.0495 absorbance. The result for AAAAAAGTCATTATAACCCAAACTCTAAAA reads 0.5 ± 0.113 absorbance.

Sequence AAAAAAGGCTGTGGCCAATGTTCGTAAAAA had a binding signal of 0.55 ± 0.0566 absorbance.

As to AAAAAATTTGTACTTTAAGTTTACATAAAA, the binding signal is 0.56 ± 0.0849 absorbance. As for AAAAAATTTGCGCTTCATCCTGCCCCAAAA, the binding signal was 0.715 ± 0.106 absorbance.

For the sequence AAAAAAAATTAGTCTCTTCGTCTCCCAAAA, the binding signal worked out at 0.575 ± 0.106 absorbance.

The sequence AAAAAAACTCACGGCGTCACTATGGTAAAA gave a binding signal of 0.585 ± 0.12 absorbance.

In the case of AAAAAATATGTAGCTGCCGTTACGCTAAAA, the binding signal turned out to be 0.54 ± 0.212 absorbance. Next, AAAAAACCCATCCTTCGTTCCATCGTAAAA: 0.76 ± 0.141 absorbance; AAAAAAAGTGGCCGCTAGTCAACTCAAAAA: 3.46 ± 0.389 absorbance; AAAAAAACGGTGTCATAGTATTAGTGAAAA: 0.585 ± 0.134 absorbance. The result for AAAAAAAGTTCCAGGTCCGATGCTCAAAAA reads 0.805 ± 0.318 absorbance; that for AAAAAACCCGCCGTCGTGATTATCACAAAA, 0.73 ± 0.0707 absorbance. Take AAAAAAGGCTTCCACTTTGAGTTTGCAAAA: the binding signal is 0.57 ± 0.099 absorbance. The result for AAAAAATTCGTATCTGTACCCTATGCAAAA reads 0.79 ± 0.283 absorbance; that for AAAAAAACGGGTTGTGAATGTGGAAGAAAA, 0.575 ± 0.148 absorbance. Next, AAAAAATTTTGTGGTGTTTCGCCACCAAAA: 0.715 ± 0.0495 absorbance. The result for AAAAAAGCTCATGGCCCTGAGGATCTAAAA reads 0.73 ± 0.113 absorbance. The sequence AAAAAATATTCGCCGGTAGCCACGCTAAAA showed a binding signal of 0.565 ± 0.12 absorbance. Next, AAAAAATTACGTTTGTATTTGTAAAA: 0.555 ± 0.0636 absorbance; AAAAAATGTCTAGACTCGGACATTCGAAAA: 0.54 ± 0.0566 absorbance. The result for AAAAAACACTTAACTGAGTGGGATTGAAAA reads 0.705 ± 0.134 absorbance. AAAAAACCTTACTGTTGATTCTGGTTAAAA: the binding signal came out at 0.635 ± 0.134 absorbance.
